Calls of active or inactive are those of the source. No rule for the calls is given here.
molecular target: Bifunctional epoxide hydrolase 2 (Homo sapiens) (UniProt P34913); assay: sEH inhibitor concentration-response potency, dose response, biochemical, human sEH, fluorescence, Infinite200 (AID 1026); details: recombinant human sEH, fluorogenic substrate, at 0.2 µM, active compounds read high
Sequence (P34913 whole entry, looked up): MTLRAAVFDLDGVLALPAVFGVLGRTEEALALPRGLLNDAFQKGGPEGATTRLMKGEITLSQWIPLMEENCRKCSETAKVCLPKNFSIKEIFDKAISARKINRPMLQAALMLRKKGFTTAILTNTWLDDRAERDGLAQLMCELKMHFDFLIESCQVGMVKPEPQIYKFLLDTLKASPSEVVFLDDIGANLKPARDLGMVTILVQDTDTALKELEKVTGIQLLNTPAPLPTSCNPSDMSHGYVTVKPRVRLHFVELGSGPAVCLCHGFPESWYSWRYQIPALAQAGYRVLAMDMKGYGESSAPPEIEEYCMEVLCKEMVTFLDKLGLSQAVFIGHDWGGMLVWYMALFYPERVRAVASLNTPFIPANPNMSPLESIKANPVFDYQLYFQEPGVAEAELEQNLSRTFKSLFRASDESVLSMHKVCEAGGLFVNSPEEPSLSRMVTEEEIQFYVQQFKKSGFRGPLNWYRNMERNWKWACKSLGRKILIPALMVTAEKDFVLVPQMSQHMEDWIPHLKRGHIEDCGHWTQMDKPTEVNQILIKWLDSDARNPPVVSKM

inhibition, inactive:
O=C(NC1CCCCCCC1)C1CCN(S(=O)(=O)N2CCC3(CC2)OCCO3)CC1 49.5%, O=C(Nc1ccc2c(c1)nc1n2CCN(C2CCCCC2)C1)NC1CCCCC1 72.7%, CCC(C)[C@H](NC(=O)NCc1ccccc1Cl)C(=O)OC (stereo not given in full) 48.1%, CCN(CCNC(=O)C1CCN(Cc2nc(-c3cccc(Cl)c3)oc2C)CC1)c1ccccc1 45.4%, Cc1ccc(CCNC(=O)C2CCCN(S(=O)(=O)c3cccc4nsnc34)C2)cc1 (stereo not given) -5.2%, O=C(NCc1ccc(N2CCCC2=O)cc1)NC1CCCCC1 47.5%, COc1ccc(N2CCC(CNC(=O)Nc3cccc(OC)c3)C2)cc1 (stereo not given) 44.5%, CCn1nc(CC(=O)Nc2ccc(-n3cnnn3)c(C)c2)c2ccccc2c1=O 48.9%, Cc1cc2nc(-c3ccc(SCC(=O)N4CCN(C(=O)c5ccco5)CC4)nc3)[nH]c2cc1C 48%, Cc1ccccc1CSCCNC(=O)CCSc1ccccc1 44.2%, O=C(Nc1cccc(C(F)(F)F)c1)N1CCC(c2nc(-c3ccc(F)cc3)no2)CC1 68.4%, O=C(NCc1ccc2c(c1)OCO2)C1CCC(CNS(=O)(=O)c2cccc3nsnc23)CC1 (stereo not given) 59.7%, O=C(Nc1ccc(F)c(F)c1)NC1CCCCC1 55.5%, O=C(N/N=C/c1ccc(O)cc1)c1csc2ccccc12 54.5%, O=C(CN1C(=O)c2ccccc2S1(=O)=O)Nc1ccc(S(=O)(=O)N2CCCCC2)cc1 49.9%, CC1CC(C)CN(C(=O)c2ccc3c(=O)n(Cc4ccc5c(c4)OCO5)c(=S)[nH]c3c2)C1 (stereo not given) 54.3%, CC(C)CN1C(=O)c2ccc(C(=O)NCc3ccc4c(c3)OCO4)cc2C1=O 56%, CCN(CCCNC(=O)CCCCn1c(=O)[nH]c2ccccc2c1=O)c1ccccc1 38.1%, CCC(C)c1ccc(NC(=O)c2cccs2)cc1 (stereo not given) 68%, COc1ccc(-c2nc3cc(NC(=O)Cc4ccc(OC)c(OC)c4)ccc3o2)cc1 52.1%, Cc1cc2nc(-c3ccc(SCC(=O)N4CCc5ccccc54)nc3)[nH]c2cc1C 56.7%, CCOc1ccc(NC(=O)Nc2ccc(N(C)C(C)=O)cc2)cc1 54.1%, CCC(C)NC(=O)Nc1ccc2c(c1)N(C)C(=O)c1ccccc1S2 (stereo not given) 59.7%, Cc1oc(-c2ccccc2F)nc1CN1CCC(C(=O)NC2CCCCCCC2)CC1 63.1%, O=C(NC1CCCCC1)NC1CC2CCC(C1)N2Cc1nnnn1Cc1ccc2c(c1)OCO2 (stereo not given) 74.2%, Cc1ccccc1-c1nc(CN2CCC(C(=O)NCCC3=CCCCC3)CC2)c(C)o1 55.6%, O=C(NCCSCc1ccco1)Nc1cccc(Cl)c1 46.2%, CCN(CCNC(=O)C1CCN(Cc2nc(-c3ccc(Cl)cc3)oc2C)CC1)c1ccccc1 36.3%, O=C(COC(=O)c1ccc(S(=O)(=O)NCc2ccco2)cc1)NC1CCCCCC1 62.6%, CC1CCCCN1C(=O)NC12CC3CC(CC(C3)C1)C2 (stereo not given) 16.8%, O=C(N[C@@H](Cc1ccccc1)C(=O)NC1CCCCCC1)c1ccco1 36.3%, COCCNC(=O)CN1CCC(NC(=O)Nc2ccc(C(F)(F)F)cc2)CC1 54.7%, Cc1oc(-c2ccccc2F)nc1CN1CCC(C(=O)NCCC2=CCCCC2)CC1 56.5%, O=C(Nc1ccc(Cl)c(C(F)(F)F)c1)C1CCCN(S(=O)(=O)c2cnc[nH]2)C1 (stereo not given) 72.5%, O=C(CCC1CCCCC1)NNC(=O)NC12CC3CC(CC(C3)C1)C2 59.2%, O=C(NCCC1=CCCCC1)C1CCN(c2nc3ccccc3o2)CC1 45.6%, COc1ccccc1NS(=O)(=O)c1cccc(C(=O)N/N=C(\C)c2ccc(-n3ccnc3)cc2)c1 46.4%, CC(C)(C)c1ccc(C(=O)N2CCC(C(=O)NCCC3=CCCCC3)CC2)cc1 38%, O=C(Nc1cccc(F)c1)NC1CCCCC1 51.9%, CCN(CCCNC(=O)C1CCN(S(=O)(=O)N2CCC3(CC2)OCCO3)CC1)c1ccccc1 53.8%

— PubChem BioAssay AID1026 (Columbia University Molecular Screening Center, 2008)
